Screens deposited in PubChem by several laboratories.
BoNT-A LC inh2: BoNT/A light chain protease inhibitors, primary screen, biochemical, flow cytometry, MLPCN library | Botulinum neurotoxin type A light chain protease (Clostridium botulinum A str. ATCC 3502) | multiplex microsphere protease substrate cleavage | inhibition, % at 10 µM | 360,000 tested, 0.17% active; further: plate controls were buffer without enzyme for full effect and enzyme alone for no effect
Anthrax LF prot: Bacillus anthracis LF protease inhibitors, primary screen, biochemical, multiplex microsphere, MLPCN library | multiplex microsphere protease cleavage assay | inhibition, % at 10 µM | 360,000 tested, 0.12% active; further: plate controls were buffer without enzyme for full effect and enzyme alone for no effect
CCHF vOTU inh: CCHFV vOTU protease inhibitors, primary screen, biochemical, Pep-AMC substrate, fluorescence; Crimean-Congo hemorrhagic fever virus L polyprotein viral ovarian tumor (vOTU) protease …; inhibition, % at 11.5 µM; 370,000 tested, 0.55% active; in the data active means inhibition above about 30%; further: 0% = vehicle wells with enzyme and 100% = no enzyme wells
BoNT F protease: BoNT/F light chain protease inhibitors, primary screen, biochemical, flow cytometry, MLPCN library; Botulinum neurotoxin type F light chain protease (Clostridium botulinum); Multiplex microsphere protease cleavage assay; inhibition, % at 10 µM; 360,000 tested, 0.22% active; AID 588497, 2011; in the data active means inhibition above about 35%, passing the limit was not always enough; inconclusive means no clear call, values can overlap the other calls; further: plate controls were buffer without enzyme for full effect and enzyme alone for no effect
3CLpro inhibitor: SARS-CoV 3CLpro protease inhibitors, primary screen, biochemical, quenched FRET | recombinant SARS-CoV 3CLpro, quenched FRET peptide cleavage | inhibition, % at 6 µM | 290,000 tested, 0.14% active; in the data active means inhibition above about 12%
Autofluor counter: compound fluorescence in toxin protease inhibitor counterscreen; 360,000 tested, 3.1% active; compound autofluorescence counterscreen, microsphere flow cytometry; hits give high values; fluorescence intensity (test concentration not listed); in the data active means fluorescence intensity above about 16000; inconclusive means no clear call, values can overlap the other calls
* = called active by the depositor; ? = inconclusive; / = no result shown. Shown are actives, neighbours in structure and some others; about 3.9% of the full set was active somewhere. Unless noted, no stated cut-off is given here; in the data, active means inhibition above about 30%; inconclusive means no clear call, values can overlap the other calls; inactive means below that.

SMILES	BoNT-A LC inh2	Anthrax LF prot	CCHF vOTU inh	BoNT F protease	3CLpro inhibitor	Autofluor counter
Cc1cccc(-c2nc(CSCC(=O)N3CCN(c4ccccn4)CC3)c(C)o2)c1	-1	-5	1	-7	-3	16627*
CCOC(=O)N1CCN(C(=O)C[C@H]2C[C@@]3(C(=O)OC)C(=C[C@H](COCc4ccccc4)O[C@@H]3C)N(Cc3ccc(Cl)cc3Cl)C2=O)CC1	/	/	5	/	/	/
COc1ccc(OCCSc2nnc(CCNC(=O)c3ccc(OC)cc3)n2C)cc1	0	4	-15	3	-2	8027
COc1cccc(/C=C2\CC3(OC(=O)c4ccco4)CCCN2C3)c1 (stereo unspecified)	/	/	0	/	/	/
Cc1cc(C)n(-c2ccc(C(=O)OCC(=O)Nc3ccc(Cl)c(S(=O)(=O)N(C)C)c3)cc2)n1	?	-2	5	-7	-3	25627*
NNC(=O)c1oc2nc(-c3ccccc3)cc(-c3ccccc3)c2c1N	-3	-7	14	29	4	16851*
CCOC(=O)CC1=NN(c2ccccc2)C(=O)C1	0	0	2	-4	4	2572
COc1cccc2cc(-c3nnc(SCC(=O)Nc4cc(C(F)(F)F)ccc4Cl)n3N)oc12	-2	3	-3	-3	2	23578*
COC(=O)c1cc(OC)c(OC)cc1NC(=O)Nc1ccccc1OC	1	-2	-8	-1	-2	23051*
COc1cnc(-c2ccccn2)nc1Sc1cccc(Cl)c1	-3	-3	-7	-5	-2	17458*
Cc1ccc(-n2c(C(C)n3nc(C)c([N+](=O)[O-])c3C)n[nH]c2=S)cc1 (stereo unspecified)	1	2	2	0	-2	19726*
CCOc1ccc(Oc2c(Cl)c(Br)nn(Cc3cccc4ccccc34)c2=O)cc1	/	/	12	/	/	/
Cc1ccc(S(=O)(=O)N2C(=O)CCC2C(=O)N2CCCCC2)cc1 (stereo unspecified)	0	-18	-6	?	3	4194
O=C(Nc1ncn[nH]1)c1ccc(Cl)c(S(=O)(=O)N2CCCCCC2)c1	-1	3	-4	0	2	16856*
CCN1CCN(C(=O)C2c3cc(OC)c(OC)cc3C(=O)N(C)C2c2ccc(SC)cc2)CC1 (stereo unspecified)	?	-3	-2	-12	-6	22280*
COc1ccc(OC)c(NC=C2C(=O)OC3(CCCCC3)OC2=O)c1	10	2	5	14	-3	18401*
COc1ccc(C(=O)CSc2nnc(-c3ccc(S(=O)(=O)N4CCOCC4)cc3)o2)cc1	-3	-1	-4	-4	-2	20449*
Cc1cc(N/N=C/c2ccc(O)cc2O)nc(N2CCOCC2)n1	-1	-2	14	-6	0	4947
CCN1/C(=C2\SC(=S)N(Cc3ccccc3)C2=O)Sc2ccccc21	4	1	8	6	0	2672
CC1CCCCC1NC(=O)COC(=O)c1ccc(S(=O)(=O)NCc2ccco2)cc1 (stereo unspecified)	4	-7	1	6	-5	21167*
Cc1ccc2[nH]c3c(c2c1)CN(C(=O)CN1CC(C)OC(C)C1)CC3 (stereo unspecified)	-23	-1	-1	?	-5	17955*
O=C(NCCCN1CCCC1=O)c1nnc(Cc2c(F)cccc2Cl)o1	?	0	18	-1	-8	22538*
CCOC(=O)N1CCC(n2c(SCC(=O)NCc3ccccc3)nc3ccccc3c2=O)CC1	-1	-10	-9	-12	-2	5303
N=C1N(C(=O)OCc2ccccc2)/C(=C\C2=CCCCC2)C(Cc2ccccc2)N1Cc1ccccc1 (stereo unspecified)	/	/	11	/	/	/
O=S1(=O)c2ccc(N3CC[C@H](O)C3)cc2OCCCN1C1CC1	/	/	5	/	/	/
SMILES	BoNT-A LC inh2	Anthrax LF prot	CCHF vOTU inh	BoNT F protease	3CLpro inhibitor	Autofluor counter
C=CCC[C@@H](Cc1ccc(F)cc1)C(=O)OC[C@@H](NC(=O)[C@H](CC=C)CC(=O)N(CCO)Cc1ccccc1)c1ccccc1	0	-1	24	-9	/	4177
Cc1[nH]n(-c2ccccc2)c(=O)c1C(C[N+](=O)[O-])c1ccccc1Cl (stereo unspecified)	0	0	0	-2	1	2424
C#CCONC(=O)c1cc(OCC(F)(F)F)ccc1OCC(F)(F)F	0	-7	9	-3	2	22449*
O=C(CSc1nnnn1C1CCCCC1)N1c2ccccc2Sc2ccccc21	?	-1	-6	5	1	19588*
CCOC(CCNC(=O)c1cn(C)c(=O)c2c1c1ccccc1n2C)OCC	7	69*	2	89*	-4	5221
Cc1cccc(N2C(=O)CC(N3CCN(c4cccc(C(F)(F)F)c4)CC3)C2=O)c1 (stereo unspecified)	?	0	4	-2	-2	20300*
CCOc1cc(C(C(=O)NCC2CCCO2)N(C(=O)Cn2nnc3ccccc32)c2ccc(NC(C)=O)cc2)ccc1O (stereo unspecified)	-1	-2	12	2	10	5917
CCOC(=O)c1ccc(NC(=O)C(CC)(CC)C(=O)OCC)cc1	-4	2	6	-9	3	18219*
CCCc1nnc(NC(=O)Cn2c(=O)oc3cc(Br)ccc32)s1	2	-1	-9	4	5	21386*
Cc1ccc(C)c(S(=O)(=O)NCc2ccc(C(=O)N3CCCCC3C)cc2)c1 (stereo unspecified)	2	-12	15	4	1	18934*
CNC(=O)COc1ccccc1C(=O)Nc1ccc2c(c1)oc1ccccc12	-1	-1	-4	-5	0	16632*
Cc1noc(C)c1C(C)C1=CCCCC1 (stereo unspecified)	/	/	0	/	/	/
COc1cc(NC(=O)c2cccnc2)ccc1-c1cc2ccccc2oc1=O	/	/	-11	/	3	/
O=C(Nc1ccc(Cl)cc1)N1CCCC1	0	-7	/	-3	1	22686*
Cn1c(=O)c2c(nc(SCCCO)n2Cc2ccccc2Cl)n(C)c1=O	1	-2	1	2	2	16181*
Cc1ccccc1-c1nn[nH]n1	-5	0	4	-5	-5	21118*
COc1ccccc1N1CCN(S(=O)(=O)c2ccc3c(c2)CCC(=O)N3)CC1	/	/	0	/	/	/
CN(C)CCCN1CC(=O)N2CCc3ccc(Br)cc3C2CC1=O (stereo unspecified)	/	/	6	/	/	/
Cc1cc(C)c(C(N)=O)c(NC(=O)Nc2ccccc2)n1	0	-4	-9	1	-2	22860*
Nc1ccccc1C#Cc1ccccc1	1	-4	16	0	-3	3624
CCC(C)[C@H](NC(=O)N1CCCC1)C(=O)OC (stereo partly specified)	-1	-2	-4	-8	-1	11959
CCCCN1CCN(C(=O)Cn2c(=O)c3ccccc3n(CC)c2=O)CC1	/	/	2	/	/	/
COc1ccc(C2CC(=O)C(c3cccc(F)c3)=CN2Cc2ccccc2)cc1 (stereo unspecified)	/	/	4	/	/	/
